# Assay results as given in the supplement of paper PMC4022240.
# ± gives the standard deviation.
# T1: HaloTag-ATRX ADD domain (163-292)
# T1 chain: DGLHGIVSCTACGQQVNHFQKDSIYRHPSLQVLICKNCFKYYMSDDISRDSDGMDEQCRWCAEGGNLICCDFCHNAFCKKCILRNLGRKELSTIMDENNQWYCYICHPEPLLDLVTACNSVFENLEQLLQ
# Legend:
# Experiment in all cases: peptide microarray binding signal (635 nm), min-max normalized on array (fraction of array maximum); higher = stronger binding
# Settings in all cases: peptide region: H3 11-23
# [1] = target: T1, HaloTag-ATRX ADD domain (163-292)
# Outline: (§1)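 Triplicate spots of histone 13-mer peptide–cellulose conjugates with a Cy3 tracer were printed on nitrocellulose and probed for 1 h at 4°C with biotin-labelled HaloTag reader fusions (10 nM to 1 μM) plus streptavidin-Alexa Fluor 647 or rabbit histone antibodies (1:10,000 to 1:2,000) plus anti-rabbit Alexa 647. An Axon GenePix 4000B read the 635 nm channel. Binding signal is the spot-triplicate mean intensity after min-max scaling within each library.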
# [2] = target: HaloTag-ING2 PHD (mouse Ing2 200-280)
# Outline: as §1
# [3] = target: anti-H3K4me3 antibody ab8580
# Outline: as §1
# [4] = target: anti-H3K9me3 antibody ab8898
# Outline: as §1
# [5] = peptide modifications: H3K14me2 H3R17me1, binder concentration: 1:2,000 dilution
# [6] = peptide modifications: H3K14me2 H3R17me1, binder concentration: 1:10,000 dilution
# [7] = peptide modifications: H3K14me3 H3K18ac, binder concentration: 1:2,000 dilution
# [8] = peptide modifications: H3K14me3 H3K18ac, binder concentration: 1:10,000 dilution
# [9] = peptide modifications: H3K14me1 H3K18me3, binder concentration: 1:2,000 dilution
# [10] = peptide modifications: H3K14me1 H3K18me3, binder concentration: 1:10,000 dilution
# [11] = peptide modifications: H3K14me3 H3K18me1, binder concentration: 1:2,000 dilution
# [12] = peptide modifications: H3K14me3 H3K18me1, binder concentration: 1:10,000 dilution
# [13] = peptide modifications: H3K14me2 H3R17me2s, binder concentration: 1:2,000 dilution
# [14] = peptide modifications: H3K14me2 H3R17me2s, binder concentration: 1:10,000 dilution
# [15] = peptide modifications: H3K14me2 H3K18me3, binder concentration: 1:2,000 dilution
# [16] = peptide modifications: H3K14me2 H3K18me3, binder concentration: 1:10,000 dilution
# [17] = peptide modifications: H3K14me2 H3R17me2a, binder concentration: 1:2,000 dilution
# [18] = peptide modifications: H3K14me2 H3R17me2a, binder concentration: 1:10,000 dilution
# [19] = peptide modifications: H3K14me2 H3R17cit, binder concentration: 1:2,000 dilution
# [20] = peptide modifications: H3K14me2 H3R17cit, binder concentration: 1:10,000 dilution
# [21] = peptide modifications: H3K14me2 H3K18ac, binder concentration: 1:2,000 dilution
# [22] = peptide modifications: H3K14me2 H3K18ac, binder concentration: 1:10,000 dilution
# [23] = peptide modifications: H3K14me3 H3K18me2, binder concentration: 1:2,000 dilution
# [24] = peptide modifications: H3K14me3 H3K18me2, binder concentration: 1:10,000 dilution
binder,measurement,setting,value
TGGKAPRKQLATK [H3 11-23 T G G Kme2 A P Rme K Q L A T K],peptide microarray binding signal,"[1]; peptide modifications: H3K14me2 H3R17me1, binder concentration: 50 nM",0.00417 ± 0.00015
same,peptide microarray binding signal,"[1]; peptide modifications: H3K14me2 H3R17me1, binder concentration: 500 nM",0.0101 ± 0.00014
same,peptide microarray binding signal,"[2]; peptide modifications: H3K14me2 H3R17me1, binder concentration: 10 nM",0.00483 ± 0.00017
same,peptide microarray binding signal,"[2]; peptide modifications: H3K14me2 H3R17me1, binder concentration: 100 nM",0.00843 ± 0.0018
same,peptide microarray binding signal,[3]; [5],0.00376 ± 0.0005
same,peptide microarray binding signal,[3]; [6],0.00211 ± 8.9e-05
same,peptide microarray binding signal,[4]; [5],0.00378 ± 0.00014
same,peptide microarray binding signal,[4]; [6],0.00288 ± 8.6e-05
TGGKAPRKQLATK [H3 11-23 T G G Kme3 A P R Kac Q L A T K],peptide microarray binding signal,"[1]; peptide modifications: H3K14me3 H3K18ac, binder concentration: 50 nM",0.00646 ± 0.00042
same,peptide microarray binding signal,"[1]; peptide modifications: H3K14me3 H3K18ac, binder concentration: 500 nM",0.0102 ± 0.00058
same,peptide microarray binding signal,"[2]; peptide modifications: H3K14me3 H3K18ac, binder concentration: 10 nM",0.0146 ± 0.00098
same,peptide microarray binding signal,"[2]; peptide modifications: H3K14me3 H3K18ac, binder concentration: 100 nM",0.032 ± 0.004
same,peptide microarray binding signal,[3]; [7],0.06 ± 0.018
same,peptide microarray binding signal,[3]; [8],0.0259 ± 0.0059
same,peptide microarray binding signal,[4]; [7],0.0686 ± 0.018
same,peptide microarray binding signal,[4]; [8],0.0246 ± 0.0023
TGGKAPRKQLATK [H3 11-23 T G G Kme A P R Kme3 Q L A T K],peptide microarray binding signal,"[1]; peptide modifications: H3K14me1 H3K18me3, binder concentration: 50 nM",0.00705 ± 0.00051
same,peptide microarray binding signal,"[1]; peptide modifications: H3K14me1 H3K18me3, binder concentration: 500 nM",0.0115 ± 0.00073
same,peptide microarray binding signal,"[2]; peptide modifications: H3K14me1 H3K18me3, binder concentration: 10 nM",0.0113 ± 0.00048
same,peptide microarray binding signal,"[2]; peptide modifications: H3K14me1 H3K18me3, binder concentration: 100 nM",0.0191 ± 0.00089
same,peptide microarray binding signal,[3]; [9],0.389 ± 0.079
same,peptide microarray binding signal,[3]; [10],0.473 ± 0.23
same,peptide microarray binding signal,[4]; [9],0.0513 ± 0.004
same,peptide microarray binding signal,[4]; [10],0.0139 ± 0.0023
TGGKAPRKQLATK [H3 11-23 T G G Kme3 A P R Kme Q L A T K],peptide microarray binding signal,"[1]; peptide modifications: H3K14me3 H3K18me1, binder concentration: 50 nM",0.00624 ± 0.00027
same,peptide microarray binding signal,"[1]; peptide modifications: H3K14me3 H3K18me1, binder concentration: 500 nM",0.0127 ± 0.00063
same,peptide microarray binding signal,"[2]; peptide modifications: H3K14me3 H3K18me1, binder concentration: 10 nM",0.0189 ± 0.00082
same,peptide microarray binding signal,"[2]; peptide modifications: H3K14me3 H3K18me1, binder concentration: 100 nM",0.0235 ± 0.0053
same,peptide microarray binding signal,[3]; [11],0.0496 ± 0.0091
same,peptide microarray binding signal,[3]; [12],0.0252 ± 0.0028
same,peptide microarray binding signal,[4]; [11],0.0621 ± 0.0077
same,peptide microarray binding signal,[4]; [12],0.0203 ± 0.0028
TGGKAPRKQLATK [H3 11-23 T G G Kme2 A P Rme2s K Q L A T K],peptide microarray binding signal,"[1]; peptide modifications: H3K14me2 H3R17me2s, binder concentration: 50 nM",0.00489 ± 0.00015
same,peptide microarray binding signal,"[1]; peptide modifications: H3K14me2 H3R17me2s, binder concentration: 500 nM",0.0177 ± 0.0016
same,peptide microarray binding signal,"[2]; peptide modifications: H3K14me2 H3R17me2s, binder concentration: 10 nM",0.0129 ± 0.0031
same,peptide microarray binding signal,"[2]; peptide modifications: H3K14me2 H3R17me2s, binder concentration: 100 nM",0.00964 ± 0.0051
same,peptide microarray binding signal,[3]; [13],0.00034 ± 1e-05
same,peptide microarray binding signal,[3]; [14],0.0123 ± 0.0055
same,peptide microarray binding signal,[4]; [13],0.00669 ± 0.0021
same,peptide microarray binding signal,[4]; [14],0.00726 ± 0.0002
TGGKAPRKQLATK [H3 11-23 T G G Kme2 A P R Kme3 Q L A T K],peptide microarray binding signal,"[1]; peptide modifications: H3K14me2 H3K18me3, binder concentration: 50 nM",0.00646 ± 0.00024
same,peptide microarray binding signal,"[1]; peptide modifications: H3K14me2 H3K18me3, binder concentration: 500 nM",0.009572 ± 8e-05
same,peptide microarray binding signal,"[2]; peptide modifications: H3K14me2 H3K18me3, binder concentration: 10 nM",0.00859 ± 0.00099
same,peptide microarray binding signal,"[2]; peptide modifications: H3K14me2 H3K18me3, binder concentration: 100 nM",0.0188 ± 0.0022
same,peptide microarray binding signal,[3]; [15],0.54 ± 0.11
same,peptide microarray binding signal,[3]; [16],0.4 ± 0.12
same,peptide microarray binding signal,[4]; [15],0.0567 ± 0.005
same,peptide microarray binding signal,[4]; [16],0.0291 ± 0.002
TGGKAPRKQLATK [H3 11-23 T G G Kme2 A P Rme2a K Q L A T K],peptide microarray binding signal,"[1]; peptide modifications: H3K14me2 H3R17me2a, binder concentration: 50 nM",0.00561 ± 0.00083
same,peptide microarray binding signal,"[1]; peptide modifications: H3K14me2 H3R17me2a, binder concentration: 500 nM",0.00867 ± 0.00039
same,peptide microarray binding signal,"[2]; peptide modifications: H3K14me2 H3R17me2a, binder concentration: 10 nM",0.00686 ± 0.00028
same,peptide microarray binding signal,"[2]; peptide modifications: H3K14me2 H3R17me2a, binder concentration: 100 nM",0.00893 ± 0.00059
same,peptide microarray binding signal,[3]; [17],0.00351 ± 0.00056
same,peptide microarray binding signal,[3]; [18],0.00434 ± 0.00045
same,peptide microarray binding signal,[4]; [17],0.00379 ± 0.00076
same,peptide microarray binding signal,[4]; [18],0.00306 ± 0.00024
TGGKAPRKQLATK [H3 11-23 T G G Kme2 A P Rcit K Q L A T K],peptide microarray binding signal,"[1]; peptide modifications: H3K14me2 H3R17cit, binder concentration: 50 nM",0.00455 ± 0.00063
same,peptide microarray binding signal,"[1]; peptide modifications: H3K14me2 H3R17cit, binder concentration: 500 nM",0.0129 ± 0.0034
same,peptide microarray binding signal,"[2]; peptide modifications: H3K14me2 H3R17cit, binder concentration: 10 nM",0.0106 ± 0.0018
same,peptide microarray binding signal,"[2]; peptide modifications: H3K14me2 H3R17cit, binder concentration: 100 nM",0.0185 ± 0.002
same,peptide microarray binding signal,[3]; [19],0.00051 ± 4e-05
same,peptide microarray binding signal,[3]; [20],0.0016 ± 4.6e-05
same,peptide microarray binding signal,[4]; [19],0.00488 ± 0.0014
same,peptide microarray binding signal,[4]; [20],0.00398 ± 0.00058
TGGKAPRKQLATK [H3 11-23 T G G Kme2 A P R Kac Q L A T K],peptide microarray binding signal,"[1]; peptide modifications: H3K14me2 H3K18ac, binder concentration: 50 nM",0.00868 ± 0.00034
same,peptide microarray binding signal,"[1]; peptide modifications: H3K14me2 H3K18ac, binder concentration: 500 nM",0.0165 ± 0.0015
same,peptide microarray binding signal,"[2]; peptide modifications: H3K14me2 H3K18ac, binder concentration: 10 nM",0.0173 ± 0.003
same,peptide microarray binding signal,"[2]; peptide modifications: H3K14me2 H3K18ac, binder concentration: 100 nM",0.0242 ± 0.0017
same,peptide microarray binding signal,[3]; [21],0.0129 ± 0.0016
same,peptide microarray binding signal,[3]; [22],0.0111 ± 0.00098
same,peptide microarray binding signal,[4]; [21],0.00806 ± 0.00086
same,peptide microarray binding signal,[4]; [22],0.00496 ± 0.00013
TGGKAPRKQLATK [H3 11-23 T G G Kme3 A P R Kme2 Q L A T K],peptide microarray binding signal,"[1]; peptide modifications: H3K14me3 H3K18me2, binder concentration: 50 nM",0.0154 ± 0.00095
same,peptide microarray binding signal,"[1]; peptide modifications: H3K14me3 H3K18me2, binder concentration: 500 nM",0.00933 ± 0.00068
same,peptide microarray binding signal,"[2]; peptide modifications: H3K14me3 H3K18me2, binder concentration: 10 nM",0.0107 ± 0.0026
same,peptide microarray binding signal,"[2]; peptide modifications: H3K14me3 H3K18me2, binder concentration: 100 nM",0.0194 ± 0.008
same,peptide microarray binding signal,[3]; [23],0.0408 ± 0.02
same,peptide microarray binding signal,[3]; [24],0.0276 ± 0.0038
same,peptide microarray binding signal,[4]; [23],0.0775 ± 0.0048
same,peptide microarray binding signal,[4]; [24],0.0328 ± 0.0026
